Data as given in PubChem BioAssay (NCI).
The panel holds about 83,000 compounds, 20% with a hit somewhere; the sample as a whole holds those more often.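 Compound tested at a single concentration for 48 hours in 96-well plates; a percent growth value below 10 was scored as active.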 A number with no mark means an inactive call. Calls of active or inactive are those of the source.

Key:
Test in all cases: NCI-60 one-dose screen, 48 h (100 = growth as untreated, 0 = no growth, -100 = all killed)
Details in all cases: 10 µM unless noted
NCI-H23 lung = system: NCI-H23 lung
NCI-H226 lung = system: NCI-H226 lung
NCI-H322M lung = system: NCI-H322M lung
HOP-62 NSCLC = system: HOP-62 NSCLC
NCI-H460 lung = system: NCI-H460 lung
HOP-92 NSCLC = system: HOP-92 NSCLC
NCI-H522 lung = system: NCI-H522 lung
A549/ATCC NSCLC = system: A549/ATCC NSCLC
786-0 renal = system: 786-0 renal

Row | SMILES | growth (NCI-H23 lung) | growth (NCI-H226 lung) | growth (NCI-H322M lung) | growth (HOP-62 NSCLC) | growth (NCI-H460 lung) | growth (HOP-92 NSCLC) | growth (NCI-H522 lung) | growth (A549/ATCC NSCLC) | growth (786-0 renal)
1 | Nc1ccc(CCCCc2ccccc2)c(Cl)c1 | 101% | 96.8% | 85% | 105% | 102% | 53.1% | 71.1% | 81.2% | 88.9%
2 | O=C(O)C1C[C@](O)(c2ccc(F)cc2)[C@@H](c2ccc(F)cc2)O1 (stereo partly specified) | 91.4% | 122% | 121% | 90.3% | 101% | 78.2% | 91.5% | 112% | 95.6%
3 | O=S(=O)(NCCNc1cc(-c2c(-c3cccc(O)c3)nc3sccn23)ccn1)c1ccc(Br)cc1 | 76.2% | 62.3% | 81.1% | 102% | 54.1% | 74.9% | 66.1% | 50.1% | 52.7%
4 | Cc1cc(=O)[nH]c(N/N=C/c2cc(Br)ccc2O)n1 | 33.7% | 40.5% | -15% (active) | 48% | -1.75% (active) | 55% | 19.5% | 23.4% | 7.2% (active)
5 | COc1ccc(-n2ncn(CCCCCCn3cnn(-c4ccc(OC)cc4)c3=O)c2=O)cc1 | 82.9% | 80.3% | 88.4% | 89.5% | 103% | 89.4% | 76.3% | 96.7% | 96.7%
6 | COc1ccc(C2CC(c3cnccn3)=NN2)cc1OC (stereo unspecified) | 101% | 98.8% | 90.9% | 111% | 108% | 68.3% | 67% | 90.4% | 92%
7 | COc1ccc(/C(C)=N/NS(=O)(=O)c2ccc(C)cc2)cc1OC | 105% | 106% | 120% | 117% | 97.8% | 69% | 117% | 102% | 102%
8 | COc1ccc(/C=C(\C#N)n2nnc3cc(F)c(F)cc32)c(OC)c1OC | 71.8% | 83% | 76% | 82.9% | 71.4% | 83.5% | 51.4% | 84.2% | 93.9%
9 | COc1cc(/C=C/c2nc(Nc3ccc(S(=O)(=O)Nc4cc(C)on4)cc3)c3ccccc3n2)ccc1O | 74.3% | 85.8% | 87.8% | 78.8% | 65.5% | 83.9% | 42.4% | 75.3% | 94.4%
10 | C=C1c2c(C)nn(-c3ccc(O)cc3)c2N(C)C23C[C@@H]1C1(C)c4c(C)nn(-c5ccc(O)cc5)c4N(C)C(C)(C[C@H]12)C3 (stereo partly specified) | 50.4% | 11.8% | 59.4% | 37% | 20.1% | 7.18% (active) | 20.7% | 31.3% | 34.3%
11 | COc1ccc(C2CC(c3ccccc3)=NN2c2nc(C)c(C(C)=O)s2)cc1 (stereo unspecified) | 99.3% | 101% | 98.6% | 101% | 106% | 95.4% | 88.3% | 98.7% | 101%
12 | COc1cc(-c2cc(-c3ccc(Nc4nc(Nc5ccccc5)nc(Nc5ccc(Cl)cc5)n4)cc3)nc(N)n2)cc(OC)c1OC | 46.9% | 75.6% | 81.9% | 47.2% | 65.8% | 42.4% | 66.3% | 79.3% | 44%
13 | O=C(Oc1ccc[nH]c1=O)c1cc([N+](=O)[O-])cc([N+](=O)[O-])c1 | 114% | 104% | 98.6% | 97.2% | 111% | 146% | 116% | 77.3% | 101%
14 | CSc1ccc(Cl)c(C(=O)Nc2sccc2C(N)=O)c1 | 97.9% | 79.9% | 124% | 107% | 101% | 75.6% | 92.2% | 85.6% | 94.2%
15 | CSc1ncc(C)c(Nc2ccc(Cl)cc2)n1 | 99.6% | 104% | 106% | 111% | 103% | 73.6% | 80.1% | 96.4% | 91.9%
16 | CCc1nc2ccccc2[nH]1 | 104% | 99.7% | 110% | 105% | 102% | 99.7% | 103% | 107% | 112%
17 | COC(=O)/C(=C\c1ccc(OC)cc1)C(=O)N1c2ccccc2Sc2ccccc21 | 72.7% | 75.1% | 83% | 64% | 96.7% | 38.7% | 2.63% (active) | 56.2% | 70.5%
18 | CCOC(=O)c1c(C)nc2c(c1N)/C(=C/c1cc(OC)c(OC)c(OC)c1)C(=O)N2c1ccc(OC)cc1 | 78.8% | 86.7% | 88.4% | 128% | 48.5% | 40.7% | 50.4% | 88.8% | 44.5%
19 | NC(=Nc1ccc(N)cc1)C(N)=Nc1ccc(N)cc1 | 108% | 94.4% | 105% | 107% | 106% | 112% | 111% | 68.4% | 99.6%
20 | c1ccc2c(c1)nc(-n1ccnc1)c1nc3ccccc3n12 | 65.8% | 65.7% | 71.9% | 47.9% | 40.7% | 80.9% | 26.9% | 54.3% | 73.1%
21 | N#Cc1c(N)n2c(nc1=Nc1ccc([N+](=O)[O-])cc1)sc1cc(Cl)ccc12 | 79% | 88.4% | 96% | 102% | 86.9% | 57.6% | 77% | 106% | 109%
22 | O=C1N/C(=N/O)S/C1=C/c1cn(-c2ccccc2)nc1-c1ccccc1 | 88.1% | 91.9% | 87.3% | 98% | 104% | 107% | 95.6% | 93.6% | 83.7%
23 | CN(C)c1cnccn1 | 91.9% | 85.4% | 114% | 90.3% | 93.8% | 94.4% | 45.9% | 91.3% | 98.3%
24 | COc1cc2nc(Nc3ccc(F)cc3)nc(N)c2cc1OC | 95.1% | 81.7% | 95.4% | 112% | 99.5% | 63.9% | 92% | 92.6% | 87.1%
25 | COc1ccc(C(=O)/C=C/C23c4ccccc4C(c4ccccc42)C2C(=O)NC(=O)C23)cc1 (stereo unspecified) | 88.1% | 99.7% | 92.4% | 96.4% | 96.2% | 103% | 87% | 90.7% | 103%
26 | CC/C=C/[C@@H]1C=C[C@@H]2CCC[C@H]2[C@@H]1CC[C@H](O)[C@H](C)N | -63.4% (active) | 91.5% | -35.4% (active) | -89.7% (active) | -83.1% (active) | 12% | -56.9% (active) | 3.8% (active) | -92.4% (active)
27 | CCN(CC)CCOC(=O)Nc1ccccc1Cl | 105% | 88.1% | 92.7% | 102% | 104% | 82% | 68.9% | 98.7% | 92.1%
28 | COc1ccc(Oc2nc(Nc3ccc(N4CCCCC4)nc3)ncc2NC(=O)c2cc(OC)cc(OC)c2)cc1 | 68.8% | 60.2% | 48.9% | 42.5% | 19% | 76.4% | 26.6% | 41.6% | 39.6%
29 | CCOC(=O)c1cnn2c(-c3ccc(Cl)cc3)nc(NCc3ccccc3)nc12 | 58.4% | 89.3% | 99.2% | 93.5% | 78.1% | 64.2% | 81.5% | 84.9% | 6.24% (active)
